Measured values from PubChem BioAssay (NCI).
About 83,000 compounds went through this panel and 20% of them were active in at least one assay; those are over-represented in the sample as a whole.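 Negative percent growth values reflect cell death: -40 means 40% of the cells present at the start died, and -100 means all died.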 Unmarked numbers belong to inactive results. Active and inactive are the calls of the source. How the source made its calls: active means growth percent below 10; inactive means the rest.

Experiments:
Experiment in all cases: NCI-60 one-dose screen, 48 h (100 = growth as untreated, 0 = no growth, -100 = all killed)
Settings in all cases: 10 µM unless noted
[1] = test system: NCI-H23 lung
[2] = test system: NCI-H226 lung
[3] = test system: NCI-H322M lung
[4] = test system: HOP-62 NSCLC
[5] = test system: NCI-H460 lung
[6] = test system: HOP-92 NSCLC
[7] = test system: NCI-H522 lung
[8] = test system: A549/ATCC NSCLC
[9] = test system: COLO 205 colon
[10] = test system: 786-0 renal

SMILES | growth [1] | growth [2] | growth [3] | growth [4] | growth [5] | growth [6] | growth [7] | growth [8] | growth [9] | growth [10]
CN1CCN(Cc2ccc(NC(=O)c3[nH]ncc3Nc3ncnc4[nH]ccc34)cc2)CC1 | -12.2% (active) | -21.3% (active) | 3.32% (active) | 14.1% | 2.62% (active) | -7.91% (active) | 1.39% (active) | 11.4% | -51% (active) | 
O=C(C[C@@H](C(=O)NCc1cccc(C(F)(F)F)c1)N1C(=O)[C@@H](N2C(=O)OC[C@@H]2c2ccccc2)[C@H]1/C=C/c1ccccc1)NC1CCN(Cc2ccccc2)CC1 | 36.2% | 88.6% | 73.1% | 72.7% | 13.1% | 76.7% | 33.8% | 53.5% | 45.7% | 76.3%
NC(CC(=O)O)C(=O)OCc1ccccc1 (stereo not given) | 104% | 95.1% | 84.2% | 86.7% | 103% | 86.3% | 84.3% | 105% | 106% | 98.6%
COc1ccc(-c2cc(=O)[nH]c3c(OC)c4ccccc4c(OC)c23)cc1 | 19.2% | 39.9% | 41.8% | 36.8% | 8.71% (active) | 73.9% | -17.2% (active) | 23.6% | -58.8% (active) | 34.5%
Cn1c2ccccc2c2c3[nH]c(=O)[nH]c(=O)c3c3c4ccccc4n(C)c3c21 | 43.3% | 52.6% | 51.4% | 38.1% | 20.1% | -4.38% (active) | 20.4% | 24.3% | 53.8% | 
CN(C)c1ccc(C2Nc3ccccc3-n3cccc32)cc1 (stereo not given) | 102% | 82.8% | 91.9% | 107% | 85.8% | 89.7% | 113% | 98.3% | 96% | 108%
Cc1ccc(-c2nc(/C=N/Nc3cc(C)nc4ccc(Cl)cc34)c(C)o2)cc1 | 44.5% | 81.3% | -82.5% (active) | 74.9% | -77.2% (active) | 29.9% | -69.5% (active) | -47.4% (active) | -86% (active) | -93.2% (active)
CCN(CC)CC(O)c1cc(-c2ccc(Cl)cc2)nc2c(C)c(Cl)ccc12 (stereo not given) | -89.3% (active) | -15.8% (active) | -82.5% (active) | -100% (active) | -86% (active) | -46.8% (active) | -76% (active) | -85.8% (active) | -100% (active) | -95.9% (active)
Cc1cc2c(cc1C)NC1=C(N2)OC(c2c3ccccc3cc3ccccc23)C1=O (stereo not given) | 15.2% | 52% | 45.9% | 31.9% | 2.12% (active) | 71.9% | -5.18% (active) | 26.7% | -40.7% (active) | 29.9%
O=C(CO[N+](=O)[O-])Nc1ccc(C(=O)/C=C/c2ccc(Cl)cc2)cc1 | 5.49% (active) | 81.7% | 71.5% | 94.1% | 84.9% | 66.8% | 38.7% | 67.6% | 36.1% | 75%
COc1cc(OC)c(/C=C/S(=O)(=O)Cc2ccc(OC)c(N)n2)c(OC)c1 | 26.6% | 59.6% | 36.3% | 11.6% | 8.27% (active) | 79.9% | -36.1% (active) | 6.41% (active) | -70.7% (active) | 15.9%
O=c1c2cccc3c(Nc4ccccn4)ccc(c32)c2nc3ccccc3n12 | 60.6% | 69.7% | 74.5% | 67.8% | 52.7% | 54.9% | 56.6% | 70.9% | 71% | 88.4%
CCOC(=O)c1ccc2c(c1)nc(/C=C/c1ccc(Cl)cc1)n2-c1cc(C(C)(C)C)[nH]n1 | 77.6% | 44.5% | 48.7% | 43.1% | 59% | 48.2% | 52.2% | 32.8% | 62.5% | 42.7%
Cc1cc2cc3cc(C)c(N(C)C)cc3nc2cc1N(C)C | 23.9% | 54.8% | 22.3% | 23.1% | 8.26% (active) | -37% (active) | -11.7% (active) | 7.53% (active) | -23.8% (active) | 28%
CCOC(=O)CC(=O)c1c(C)cc(C)cc1C | 111% | 104% | 114% | 110% | 105% | 111% | 62.5% | 107% | 117% | 98.3%
CC(=O)/C(=C/c1cccc(Cl)c1)C(=O)c1ccccc1 | 90.2% | 84.1% | 100% | 95.7% | 102% | 88.7% | 56.6% | 82.6% | 107% | 93.2%
COc1cc(C(=O)/C=C/c2c(C)n([O-])c3ccc(C)cc3[n+]2=O)cc(OC)c1OC | 42.2% | 72.7% | 97.9% | 102% | 88.4% | 64.5% | -81.8% (active) | 85.8% | -36.6% (active) | 74%
COc1cc2cc(COc3nccc(-c4ccc(Cl)cc4)n3)c(=O)[nH]c2cc1OC | 88.5% | 89.1% | 79.6% | 88.2% | 86.2% | 69.9% | 108% | 67.5% | 44.3% | 80.9%
CC1(C)OCC2OC3(C(=O)O)OC(C)(C)OC3C2O1 (stereo not given) | 102% | 106% | 93% | 101% | 110% | 116% | 84.6% | 98.1% | 106% | 103%
CS(=O)(=O)c1ccc(-c2cnc3ccc(-c4cccc(S(C)(=O)=O)c4)nn23)cc1 | 44% | 65.1% | 32.8% | 59.2% | 21.4% | 16% | 58.4% | 31% | 46.2% | 
CC(=O)OCC(=O)C1CCC=CC1OC(C)=O (stereo not given) | 97.7% | 92.6% | 88.8% | 86.3% | 108% | 98.9% | 75.1% | 94.4% | 110% | 99.2%
CCOC(=O)c1c2c(n3ccc(NC(=O)CCN4CCCCC4)cc13)C(=O)c1ncccc1C2=O | -55.2% (active) | 73.8% | -77.4% (active) | -74.5% (active) | -35.9% (active) | 78.5% | 5.07% (active) | -70.1% (active) | -71.8% (active) | 19.4%
COc1cc(/C=N/N(C)C)ccc1O | 105% | 91.5% | 99.1% | 91.4% | 105% | -18.7% (active) | 87.7% | 84.1% | 108% | 109%
O=C1c2cc3c(cc2-c2c1c1cc(Cl)c(Cl)cc1c(=O)n2CCCn1ccnc1)OCO3 | -19.4% (active) | -3.81% (active) | 22.9% | -19.5% (active) | 6.51% (active) | 29.5% | 1.51% (active) | 3.18% (active) | 6.24% (active) | -3.17% (active)
COc1ccc(CNc2nccnn2)cc1 | 94.6% | 92% | 103% | 98.6% | 106% | 108% | 85.4% | 96.9% | 95% | 107%
CC(=O)Oc1cc2cnc3c4cc(OC(C)=O)c(OC(C)=O)cc4ccc3c2cc1OC(C)=O | 25.4% | 36.4% | 5.6% (active) | 28.7% | 9.99% (active) | 18.6% | -28.8% (active) | 25.5% | 78% | 18.9%
O=C(Nc1ccc(F)cc1)Nc1ccc(CCO)cc1 | 104% | 107% | 97.7% | 116% | 106% | 103% |  | 91.4% | 132% | 109%
Nc1nc2ccc(-c3nc4ccc5[nH]ncc5c4c4c3CCC4)cc2s1 | 24.2% | 22.7% | 25.8% | 3.53% (active) | 2.53% (active) | -4.3% (active) |  | 32.2% | -2.69% (active) | 25.6%
